These results are taken from PubChem BioAssay (NCI).

Test systems include NCI-H226 lung; HOP-62 NSCLC; NCI-H460 lung; HOP-92 NSCLC; NCI-H522 lung; A549/ATCC NSCLC; 786-0 renal; COLO 205 colon; DU-145 prostate; K-562 leukemia; MALME-3M melanoma; MDA-MB-231 breast; RXF 393 renal; SF-268 CNS; SF-295 CNS; SF-539 CNS; UACC-257 melanoma; M14 melanoma; NCI-H322M lung.
Holding throughout (assay): NCI-60 one-dose screen, 48 h (100 = growth as untreated, 0 = no growth, -100 = all killed)
What all share (conditions): 10 µM unless noted

The structures appear in SMILES notation. About 83,000 compounds went through this panel and 20% of them were active in at least one assay; those are over-represented in the sample as a whole.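 96-well plates, one dose, 48 hours. Percent growth reported; active if below 10.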 Values without a mark were called inactive. Active and inactive are the calls of the source.

For `O=C1C2=C(Nc3cc([N+](=O)[O-])ccc3N2)OC1c1c2ccccc2cc2ccccc12` (stereo not drawn), the growth is 82.9% in the test with NCI-H226 lung; 88% in the test on HOP-62 NSCLC; 46% with NCI-H460 lung; 44.1% in the test with HOP-92 NSCLC; 24% in the test on NCI-H522 lung; 71.1% in the test with A549/ATCC NSCLC. The growth was 48.3% with 786-0 renal; 118% in the test with COLO 205 colon; 74.6% in the test on DU-145 prostate; 21.6% in the test with K-562 leukemia; 97.9% in the test on MALME-3M melanoma; 65.8% in the test with MDA-MB-231 breast. Moreover, the growth with RXF 393 renal was 65.1%; in the test on SF-268 CNS it was 33.2%; in the test on SF-295 CNS, 57.5%; in the test with SF-539 CNS, 58.8%; in the test with UACC-257 melanoma it was 74.4%; in the test on M14 melanoma, 70.1%.
As to `O=C(O)c1ccc2c3c(ncnc13)-c1ccccc1C2=O`, the growth in the test on NCI-H226 lung was 52.4%; in the test on NCI-H322M lung, 23.7%; in the test with HOP-62 NSCLC, 12.3%; with NCI-H460 lung, 11.5%; in the test with HOP-92 NSCLC it was 81%; in the test with NCI-H522 lung it was 77.7%. Further, the growth in the test with A549/ATCC NSCLC was -6.25% (active); in the test with 786-0 renal it was 84.5%; in the test on COLO 205 colon it was 54.7%; in the test on DU-145 prostate, -100% (active); in the test with K-562 leukemia, 74.5%; with MALME-3M melanoma, -68.6% (active). Also, the growth in the test on MDA-MB-231 breast was 89.6%; in the test with RXF 393 renal, 73.5%; in the test with SF-268 CNS, 90%; in the test with SF-295 CNS, 62.3%; in the test with SF-539 CNS it was 63.1%; in the test with UACC-257 melanoma it was 37.8%. Besides, the growth in the test on M14 melanoma is -59% (active).
Take `N[C@H](C(=O)O)[C@@H]1CC(Cl)=NO1`: the growth was 38.1% [20 µM] with NCI-H226 lung; 37.2% [20 µM] with NCI-H322M lung; 26.1% [20 µM] in the test on HOP-62 NSCLC; 7.07% [20 µM] (active) in the test with NCI-H460 lung; 63.6% [20 µM] in the test on HOP-92 NSCLC; 25.4% [20 µM] in the test with NCI-H522 lung. The growth was 19.1% [20 µM] in the test on A549/ATCC NSCLC; 24.2% [20 µM] in the test with 786-0 renal; 33.5% [20 µM] with COLO 205 colon; 37.7% [20 µM] in the test with DU-145 prostate; 20% [20 µM] with K-562 leukemia; 33.5% [20 µM] with MALME-3M melanoma. The growth in the test on MDA-MB-231 breast is 43.4% [20 µM]; with RXF 393 renal, 48.7% [20 µM]; with SF-268 CNS, 25.5% [20 µM]; in the test on SF-295 CNS, 31.2% [20 µM]; in the test on SF-539 CNS it was 21.4% [20 µM]; with UACC-257 melanoma, 39.1% [20 µM]. Moreover, in the test with M14 melanoma, the growth was 16.9% [20 µM].
As for `COC(=O)c1nc(=S)[nH]c(C(=O)OC)c1C(=O)c1ccc2ccccc2c1`, the growth in the test on NCI-H226 lung was 86.9%; in the test with NCI-H322M lung it was 97.7%; with HOP-62 NSCLC, 106%; in the test on NCI-H460 lung, 111%; in the test on HOP-92 NSCLC, 101%; in the test on NCI-H522 lung, 102%. Besides, the growth is 120% with A549/ATCC NSCLC; 114% with 786-0 renal; 110% in the test on DU-145 prostate; 102% in the test on K-562 leukemia; 94.5% with MALME-3M melanoma; 90.4% in the test on MDA-MB-231 breast. Besides, the growth with RXF 393 renal is 99.6%; in the test on SF-268 CNS it was 102%; in the test with SF-295 CNS, 98.6%; in the test with SF-539 CNS, 92.5%; in the test with UACC-257 melanoma it was 112%; in the test with M14 melanoma, 112%.
`NC(=O)/C=C/C(=O)c1c(Cl)cccc1Cl`: the growth with NCI-H226 lung is 37.9%; in the test on NCI-H322M lung, 19.1%; with HOP-62 NSCLC, -4.87% (active); in the test on NCI-H460 lung, -34.1% (active); in the test with HOP-92 NSCLC, -99.3% (active); with NCI-H522 lung it was -59.5% (active). The growth was -43.1% (active) with A549/ATCC NSCLC; -98.8% (active) in the test with 786-0 renal; -75.9% (active) in the test on DU-145 prostate; -19.2% (active) with K-562 leukemia; -68.4% (active) with MALME-3M melanoma; -79.1% (active) in the test on MDA-MB-231 breast. In addition, the growth was -41.6% (active) in the test on RXF 393 renal; -57.3% (active) in the test with SF-268 CNS; 81.9% in the test on SF-295 CNS; -95.4% (active) with SF-539 CNS; -81.7% (active) with UACC-257 melanoma; -96.5% (active) with M14 melanoma.
Regarding `CNC(=O)N/N=C/c1ccc([N+](=O)[O-])o1`, the growth in the test on NCI-H226 lung is 104%; with NCI-H322M lung it was 88.7%; in the test on HOP-62 NSCLC it was 102%; with NCI-H460 lung, 109%; in the test on HOP-92 NSCLC it was 101%; with NCI-H522 lung, 85.2%. Also, the growth was 82.3% in the test with A549/ATCC NSCLC; 111% in the test on 786-0 renal; 104% in the test with DU-145 prostate; 96.5% with K-562 leukemia; 112% with MALME-3M melanoma; 97.6% in the test on MDA-MB-231 breast. The growth was 115% in the test with RXF 393 renal; 94.2% in the test on SF-268 CNS; 107% in the test on SF-295 CNS; 110% in the test with SF-539 CNS; 87.8% with UACC-257 melanoma; 102% in the test on M14 melanoma.
For `N#CSCc1ccc(Cl)c(CSC#N)c1`, the growth with NCI-H226 lung was 74.2%; with NCI-H322M lung, 98.7%; in the test with HOP-62 NSCLC, 74%; in the test with NCI-H460 lung, 16.3%; in the test on NCI-H522 lung it was 13.7%; in the test with A549/ATCC NSCLC, 35.5%. Further, the growth with 786-0 renal was 32.1%; in the test with COLO 205 colon it was -7.52% (active); with DU-145 prostate, 16.4%; in the test on K-562 leukemia, 15.2%; with MALME-3M melanoma, 63.7%; in the test on MDA-MB-231 breast it was 45.4%. Besides, the growth is 5.61% (active) in the test with RXF 393 renal; 36.4% in the test with SF-268 CNS; 70.7% with SF-295 CNS; 15.2% with SF-539 CNS; 83.1% in the test with UACC-257 melanoma; 9.39% (active) in the test with M14 melanoma.
